Bioassay records as filed in PubChem.
ELG1 genotoxic = qHTS screen for small molecules that induce genotoxicity in human embryonic kidney (HEK293T) cells expressing luciferase-tagged ELG1 | HEK293T ELG1-luciferase reporter, luminescence, 16 h | hit rate 1.3% among 330,000 | Potency, µM (doses to about 46 µM), without a hit: at the top dose activity change, positive = activation, actives largely listed as activators | AID 504466, 2011; note: % of control where 0% means no effect; nearly all actives have a fitted effect of over 60% in size
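Screening used a luciferase reporter fused to human ELG1 in HEK293T cells. Luminescence was read on a CCD plate imager after 16 hr exposure and 30 min ONE-Glo incubation.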
SMN2 splice enh = qHTS Assay for Enhancers of SMN2 Splice Variant Expression; HEK293 SMN2-luciferase splicing reporter, luminescence, 30-36 h; Potency, µM (highest dose often 46.1 µM), for the others: top-dose activity change, positive = activation, usual class: activators; hit rate 2.8% among 210,000; AID 1458, 2008; note: % of control where 0% means no effect; nearly all actives have a fitted effect of over 55% in size
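HEK293 cells carry an SMN2 minigene-luciferase reporter in which exon 7 inclusion puts luciferase in frame. Cells were seeded at 2000 cells/well, attached for 10-12 hours, then exposed to compounds for 30-36 hours at 37C before ONE-Glo luminescence.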
NPC1 promoter act = qHTS Assay for NPC1 Promoter Activators. Huh7 NPC1 promoter luciferase reporter, 24 h. Potency, µM (series often up to 9.22 µM), without a hit: at the highest dose activation, hits mostly activators. hit rate 2.4% among 320,000. AID 485313, 2010; note: % of control where 0% means no effect; nearly all actives have a fitted effect of over 60% in size
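Quantitative HTS used a cell-based reporter: Huh7 cells stably bearing the NPC1 promoter upstream of luciferase were treated with compounds for 24 h, and promoter activation was read as luminescence.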
FLuc counter = qHTS profiling assay for firefly luciferase inhibitor/activator using purifed enzyme and Km concentrations of substrates (counterscreen for miR-21 project). Luciferin 4-monooxygenase (Photinus pyralis), P08659. purified FLuc, Km substrates, luminescence inhibition. Potency, µM (doses to about 57.5 µM), inactives show top-dose activity change, negative = inhibition, most hits filed as inhibitors. hit rate 6.9% among 360,000;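 note: plate controls were vehicle for no effect and reference inhibitor for full effect; nearly all actives have a fitted effect of over 55% in size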
Target sequence (P08659 whole entry, looked up): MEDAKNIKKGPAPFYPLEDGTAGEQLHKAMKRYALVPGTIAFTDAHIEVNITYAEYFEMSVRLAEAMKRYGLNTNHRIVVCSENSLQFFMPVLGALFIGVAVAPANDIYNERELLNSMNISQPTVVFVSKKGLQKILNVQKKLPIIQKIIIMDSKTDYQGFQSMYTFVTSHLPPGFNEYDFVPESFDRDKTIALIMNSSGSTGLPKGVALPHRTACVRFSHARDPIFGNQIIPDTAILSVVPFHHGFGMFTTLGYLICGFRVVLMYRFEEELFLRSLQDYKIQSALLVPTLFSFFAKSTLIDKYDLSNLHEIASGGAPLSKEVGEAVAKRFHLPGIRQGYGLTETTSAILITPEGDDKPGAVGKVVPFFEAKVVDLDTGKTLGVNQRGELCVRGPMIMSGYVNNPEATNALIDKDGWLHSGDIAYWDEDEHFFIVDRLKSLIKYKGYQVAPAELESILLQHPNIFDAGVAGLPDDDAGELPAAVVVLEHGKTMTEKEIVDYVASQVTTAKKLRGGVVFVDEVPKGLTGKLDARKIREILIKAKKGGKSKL
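Purified P. pyralis luciferase (10nM final) with 10uM D-luciferin and 10uM ATP (Km levels) in 50mM Tris acetate pH 7.5, 10mM Mg acetate, 0.01% Tween-20, 0.05% BSA; qHTS 6-point titration, ~60 µM downward; luminescence read.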
Rab9 promoter act = qHTS Assay for Rab9 Promoter Activators; Huh7 Rab9 promoter-luciferase reporter, luminescence, 24 h; Potency, µM (series often up to 9.22 µM), inactives show at the top dose activation, negative = inhibition, most hits filed as activators; hit rate 2.8% among 320,000; AID 485297, 2010; note: % of control where 0% means no effect; nearly all actives have a fitted effect of over 60% in size
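Luciferase signal after 10 min detection reagent at ambient indicates Rab9 promoter upregulation; stably transfected Huh7 cells were treated 24 h with compound in DMSO at 37 °C, 5% CO2.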
Active calls of the source: *; u = inconclusive; x = no result shown. Shown are actives, neighbours in structure and some others; about 7.4% of the full set was active somewhere. Calls come from the whole dose curve; as a rule, active = well fitted curve in the direction sought with a large enough effect; inconclusive = small, poorly fitted or top-dose-only effect, or another doubt; inactive = no such curve, though single readings can be large; an effect the other way counts as inactive or inconclusive. Potency is the fitted concentration of half-maximal effect.

SMILES | ELG1 genotoxic | SMN2 splice enh | NPC1 promoter act | FLuc counter | Rab9 promoter act
COc1cc2ccccc2cc1C(=O)Nc1nccs1 | 12% | x | 3.2µM* | 8.5µM* | u
NC(=O)c1c(NC(=O)c2cccs2)sc2c1CCCCCC2 | 6% | u | u | 4.8µM* | 3.2µM*
CCCCc1nnc(NC(=O)C2=COCCO2)s1 | 15µM* | x | 2.5µM* | 17µM* | 4.5µM*
COCC1CCN(Cc2nc(-c3ccc4c(c3)OCO4)no2)C1 (stereo not drawn) | u | x | u | u | 2.8µM*
O=C(CSc1nnc(NC(=O)c2c(F)cccc2F)s1)NC1CCCC1 | 8% | x | 0% | 1% | 10%
O=C(NCCc1ccccc1)c1nn(-c2ccc(F)cc2)nc1CO | x | 18% | x | 7% | x
C[n+]1c(/C=C/c2ccc3c(c2)OCO3)ccc2ccccc21 | u | -95% | 8% | 11µM* | 15%
COc1ccc2cc(C#N)c(SCC(=O)N3CCCC3)nc2c1 | u | 19% | -1% | -5% | 0%
COc1ccc2nc(NC(=O)CN3CCOCC3)sc2c1 | u | 10% | 15% | u | 27%
COc1ccc(C(C(=O)NCc2ccccc2)N(C(=O)Cn2nnc3ccccc32)c2ccc(OC)cc2)cc1 (stereo not drawn) | x | 9% | x | 1% | x
COc1ccc(C(=O)c2oc3ccccc3c2NC(=O)COc2c(C)cc(C)cc2C)cc1 | x | 3% | x | 1% | x
CCN(CC)c1ccc(NC(=O)CN(C)S(=O)(=O)c2cccc3nsnc23)c(C)c1 | x | 3% | x | -13% | x
CC(C)Oc1ccc(S(=O)(=O)N2CCOCC2)cc1NC(=O)C1COc2ccccc2O1 (stereo not drawn) | -6% | x | -6% | x | 1%
CC1CN(S(=O)(=O)c2cccc(C(=O)NCCc3ccc(S(N)(=O)=O)cc3)c2)CC(C)O1 (stereo not drawn) | -2% | x | x | x | x
C[C@@H](C(=O)NCc1nc2ccccc2[nH]1)[C@@H]1C[C@@]1(C)[C@@H](NC(=O)OCc1ccccc1)c1ccccc1 | x | -23% | x | x | x
CC(=O)Nc1ccc2ccccc2c1 | u | 7% | 21% | u | 15%
Cc1cc(C(=O)CSc2ncnc3ccccc23)c(C)n1C1CC1 | 0% | x | 15% | u | -6%
O=C(Nc1ccccc1C(=O)O)c1ccc(NC(=O)C2CCCCC2)cc1 | -14% | x | 3% | 9.5µM* | 13%
CC1=NN(c2ccccc2)C(=O)/C1=C\c1cn(C)c2ccccc12 | 2% | -3% | -17% | 9.5µM* | 2%
COc1ccc(-n2c3c(cc(-c4nc(-c5ccc(C)cc5)cs4)c2=O)C(=O)CC(C)(C)C3)cc1 | x | 9% | x | 1% | x
COc1cc(/C=N/N(c2ccccc2)c2ccccc2)ccc1O | 1% | x | -1% | 19µM* | -1%
Cc1cc(C)c(S(=O)(=O)Nc2ccc(-c3ccc(N4CCCCC4)nn3)cc2)c(C)c1 | x | x | x | 13µM* | x
Cc1ccc(F)cc1N=Cc1c(O)c2ccccc2oc1=O | 3% | x | -5% | u | 2%
COc1ccc(-c2nc(-c3ccc(Br)o3)no2)cc1OC | 21µM* | 14µM* | u | u | 3.2µM*
COc1ccc(C2=NN(S(C)(=O)=O)C(c3cccs3)C2)cc1OC (stereo not drawn) | 16% | x | u | 17µM* | u
SMILES | ELG1 genotoxic | SMN2 splice enh | NPC1 promoter act | FLuc counter | Rab9 promoter act
CCOc1ccccc1N1CCN(C(=O)CCNS(=O)(=O)c2ccccc2F)CC1 | -3% | x | -1% | 0% | -4%
C=CCn1c(=O)c(C(=O)NC(C)c2ccccc2)c(O)c2ccccc21 (stereo not drawn) | -1% | x | -1% | 0% | 0%
Cc1ccc2oc(-c3ccco3)nc2c1 | u | 18% | u | 4.8µM* | u
CCOC(=O)c1ccc(NC(=O)Nc2ccon2)cc1 | 7.3µM* | x | 16% | 19µM* | -9%
O=C(N/N=C/C(Cl)=C/c1ccccc1)c1ccncc1 | 4% | 9% | -2% | 17µM* | 11%
Cc1cccc(C(=O)Nc2cccc(C(=O)Nc3cc(C)ccn3)c2)c1 | -6% | x | 10% | 27µM* | 20%
CCCCNC(=O)c1ccc2c(c1)S(=O)(=O)c1ccccc1C2=O | 11% | x | -4% | 15µM* | -5%
Cc1cc(N2CCC(C)CC2)nc(NCc2ccccc2)n1 | -6% | -45% | -8% | 4% | -3%
CCN1CC(CN(C)Cc2cn(-c3cccc(C)c3)nc2-c2cccc(F)c2)CC1=O (stereo not drawn) | -7% | x | -3% | u | -3%
CCOc1ccccc1Nc1nnc(SCC(=O)NC2CCS(=O)(=O)C2)s1 (stereo not drawn) | 3% | x | x | x | x
COc1ccc(C)cc1NC(=O)c1ccc(=O)n(Cc2ccccc2)c1 | x | x | x | 1% | x
O=C(O)c1ccc(-c2nnc(-c3ccc([N+](=O)[O-])cc3)o2)cc1 | -1% | x | -1% | -8% | 4%
COc1cccc(OCc2cc(C(=O)NCc3ccccn3)no2)c1 | 16µM* | x | u | 15µM* | 2.8µM*
Cc1ccc(-n2sc3ccccc3c2=O)cc1S(=O)(=O)N1CCCCC1 | -8% | -17% | 1% | 19µM* | 8%
O=C(Nc1nnc(-c2ccc3c(c2)OCCO3)o1)c1ccc(Cc2ccccc2)cc1 | -11% | -17% | 2% | -2% | -7%
COc1ccc(CC(=O)Nc2sc3c(c2C(=O)Nc2cccc(Cl)c2)CCCCC3)cc1 | x | 0% | x | u | x
Cc1c(C(=O)Nc2cccc(Cl)c2)c2ccccn2c1CCc1ccncc1 | -8% | 8% | -2% | 17µM* | -6%
O=C1ON=C(c2ccccc2)/C1=C/c1ccc(OS(=O)(=O)c2ccccc2)cc1 | 2% | -17% | 1% | -19% | -1%
N#Cc1cccc(N=c2ssnc2Cl)c1 | 0% | -18% | 1% | 19µM* | -4%
CCCc1[nH]n(-c2nc3ccccc3s2)c(=O)c1C=NCCN1CCOCC1 | u | 41% | 18% | 17µM* | 16%
CCOC(=O)c1cc(-c2ccccc2)n(CCC(=O)NC2CCCCC2)c1C | x | x | x | -9% | x
Cc1cccc(C)c1OCc1cc(C(=O)N2CC3C[C@@H]4CC2C[C@H](C3)C4)no1 | 2% | x | 2µM* | u | 1.6µM*
C/C(=N\NC(=O)CC#N)c1cc2ccccc2oc1=O | -2% | x | -2% | 6% | -8%
c1ccc(OCCOc2ncnc3ccccc23)cc1 | u | 3% | 3.5µM* | u | 4µM*
CC(=O)Nc1ccc(NCC(=O)c2ccccc2)cc1 | 9% | x | -2% | 15µM* | 0%
Cc1ccccc1Nc1ncnc2c1cnn2-c1ccccc1 | 8.2µM* | 11µM* | u | 17µM* | u
O=C(O)c1cnn(-c2nc(-c3ccc(Cl)c(Cl)c3)cs2)c1C(F)(F)F | u | x | 21% | u | 15%
O=C(c1cc(COc2ccc3c(c2)CCCC3)on1)N1CCCC1 | 18µM* | x | 2.8µM* | 11µM* | 4µM*
